High-throughput results deposited in PubChem BioAssay by National Center for Advancing Translational Sciences (NCATS).
IL1B secr inh: inhibitors of inflammasome signaling (IL-1 beta secretion). THP-1 LPS/ATP IL-1B secretion, AlphaLISA, 16 h; active compounds read low. activity change, % at 57.5 µM. hit rate 4.7% among 360,000; in the data active = activity change below about -50%; inconclusive = mostly about -30% to -49%
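Secreted IL-1B measured by AlphaLISA bead assay after 16 h compound exposure of THP-1 cells; compounds (final up to 57.5 uM) added 1 h before LPS (250 ng/mL) and ATP (1.25 mM) stimulation; lower signal means less secretion.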
DT40 TDP1 CPT: growth inhibition of DT40 Tdp1-/-;hTDP1 cells with camptothecin (screen for TDP1 inhibitors); chicken DT40 Tdp1-/-;hTDP1 cells + 20 nM CPT, ATP luminescence, 48 h; Potency, µM (titrated, usually from 46.2 µM), for the others: top-dose activity change, negative = growth inhibition, actives largely listed as inhibitors; hit rate 12% among 420,000; AID 686979; note: potency is the fitted concentration of half-maximal effect; nearly all actives have a fitted effect of over 55% in size
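Chicken DT40 Tdp1-/- cells stably complemented with human TDP1 were seeded at 400 cells/well in medium containing 20 nM camptothecin, exposed to pin-transferred compounds, and grown at 37 °C for at least 48 hr. Viability was read as ATP luminescence.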
DT40 TDP1 no CPT: qHTS for Inhibitors of human tyrosyl-DNA phosphodiesterase 1 (TDP1): qHTS in cells in absence of CPT; hit rate 15% among 420,000; Potency, µM (highest dose often 46.2 µM), for inactives: at the highest dose activity change, negative = growth inhibition, most hits filed as inhibitors; DT40 Tdp1-/- hTDP1 cells, no CPT, ATP luminescence, 48 h; note: potency is the fitted concentration of half-maximal effect; nearly all actives have a fitted effect of over 55% in size
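Growth kinetics read by CellTiter-Glo luminescence after ≥48 hr at 37 °C. Cells: DT40 Tdp1-/- stably carrying human TDP1, 400 per well, compound exposure in the absence of CPT (DMSO vehicle).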
ELG1 DNA repair: inhibitors of ELG1-dependent DNA repair in HEK293T cells; HEK293T ELG1-luciferase reporter, luminescence, 16 h; DNA damage induced by 5-fluorouridine; Potency, µM (highest dose often 46.1 µM), without a hit: top-dose activity change, negative = inhibition, actives largely listed as inhibitors; hit rate 2.3% among 330,000; note: potency is the fitted concentration of half-maximal effect; nearly all actives have a fitted effect of over 55% in size
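Luminescence from the luciferase reporter, measured 30 min after ONE-Glo reagent at room temperature, was the read-out. Beforehand, 2,000 cells per well were exposed for 16 hr at 37 °C to 5-fluorouridine together with compound or vehicle.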
Giardia killer: kills Giardia lamblia | activity change, % at 7.66 µM, hits read low | hit rate 0.15% among 340,000 | Giardia lamblia trophozoite viability; in the data active = activity change below about -80%; inconclusive = between about -30% and that limit;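 note: parasites exposed to compound for two days anaerobically before the ATP read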
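Luminescence from cellular ATP indicates surviving trophozoites (100 cells/well) following 48 hrs anaerobic compound treatment at 37 deg C; signal develops 15-30 min at room temperature.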
TDP1 block: inhibitors of human tyrosyl-DNA phosphodiesterase TDP1; recombinant TDP1, AlphaScreen DNA substrate cleavage; Potency, µM (titrated, usually from 130 µM), inactives show top-dose activity change, negative = inhibition, most hits filed as inhibitors; hit rate 0.28% among 350,000; AID 485290; note: potency is the fitted concentration of half-maximal effect; nearly all actives have a fitted effect of over 40% in size
Target sequence (Q9NUW8 whole entry, looked up): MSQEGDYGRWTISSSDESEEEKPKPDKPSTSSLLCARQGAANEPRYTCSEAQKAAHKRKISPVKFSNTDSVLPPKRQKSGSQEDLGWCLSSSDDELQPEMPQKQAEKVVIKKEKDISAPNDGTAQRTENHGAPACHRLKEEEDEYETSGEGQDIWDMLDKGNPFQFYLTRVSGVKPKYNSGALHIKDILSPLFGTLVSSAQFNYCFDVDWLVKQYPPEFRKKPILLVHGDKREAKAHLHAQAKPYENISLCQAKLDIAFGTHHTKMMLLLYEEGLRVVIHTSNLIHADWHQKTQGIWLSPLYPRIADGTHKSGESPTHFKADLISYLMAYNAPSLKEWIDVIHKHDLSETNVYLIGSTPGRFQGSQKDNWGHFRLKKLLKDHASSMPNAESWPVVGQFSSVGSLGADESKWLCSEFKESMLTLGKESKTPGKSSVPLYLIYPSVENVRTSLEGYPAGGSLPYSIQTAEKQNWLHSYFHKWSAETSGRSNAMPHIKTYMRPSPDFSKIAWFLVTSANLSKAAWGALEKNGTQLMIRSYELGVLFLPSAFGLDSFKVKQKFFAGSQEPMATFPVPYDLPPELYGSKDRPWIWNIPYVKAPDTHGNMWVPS
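Recombinant human Tdp1 (E. coli-expressed, 1 nM final) preincubated with compounds 15 min at room temperature, then 5'-biotin/3'-phosphotyrosine-FITC DNA substrate (15 nM final) added for 5 min. AlphaScreen beads (10 ug/ml final) added 10 min; cleavage lowers signal.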
The depositor's hits bear a star; ? = inconclusive; nt = not tested or not shown; [ ] = remark or other dose. Hits are enriched below; roughly 19% of the tested compounds scored in any of these assays. Unless noted, calls come from the whole dose curve; as a rule, active = well fitted curve in the direction sought with a large enough effect; inconclusive = small, poorly fitted or top-dose-only effect, or another doubt; inactive = no such curve, though single readings can be large; an effect the other way counts as inactive or inconclusive. % is set by controls: 0 for no effect and ±100 for the full control effect.

SMILES	IL1B secr inh	DT40 TDP1 CPT	DT40 TDP1 no CPT	ELG1 DNA repair	Giardia killer	TDP1 block
Cc1ccc(OC(C)C(=O)N2CC(=O)Nc3ccccc32)cc1 (stereo unspecified)	5	-17%	-13%	18µM*	-26	nt
Cc1ccc(-c2nn(-c3ccccc3)c3[nH]c(=O)c(CNCc4ccccc4)cc23)cc1	-58*	?	?	?	13	-3%
CCOC(=O)CSc1nc2c(c(=O)[nH]1)C(C)(CC)Cc1ccccc1-2 (stereo unspecified)	73	?	16µM*	-9%	20	nt
COc1cccc([C@@H]2Oc3ccc(OC)cc3C[C@H]2OC(=O)NCc2ccco2)c1	nt	nt	nt	nt	nt	3%
C=CC[C@H](CC(=O)N(CCO)Cc1ccccc1)C(=O)NCCOC(=O)[C@@H](CC=C)Cc1ccc(F)cc1	-10	?	?	?	-19	1%
Cc1ccc(NC(=O)NCc2ccccn2)c(C)c1	-2	0%	11%	25%	3	3%
CCOc1ccc(C(=O)NC(Cc2ccccc2)C(=O)OC)cc1 (stereo unspecified)	13	-22%	5%	?	-21	7%
CC(C)C(CCNC1CCN(C)CC1)c1ccc(Cl)cc1 (stereo unspecified)	-52*	4.6µM*	3.3µM*	23µM*	0	nt
CC1Cc2ccccc2N1C(=O)CSc1nc(-c2ccco2)cc(C(F)(F)F)n1 (stereo unspecified)	-15	-5%	?	-14%	-14	2%
COc1ccc(C(=O)/C=C2/C(=O)Nc3ccccc32)cc1OC	-82*	16µM*	4.1µM*	7%	8	nt
CCOc1ccc2[nH]c(=O)c(CN(CCCN3CCOCC3)Cc3nnnn3Cc3ccc(OC)cc3)cc2c1	-16	?	21µM*	2%	18	0%
Cc1nc2ccc(C(=O)N3CCN(c4ccccc4)CC3)cn2c1N(C)C(=O)CCc1ccccc1	14	?	?	nt	nt	nt
CCn1c(=O)cc(OCC(=O)Nc2cc(OC)c(OC)c(OC)c2)c2ccccc21	nt	15µM*	?	nt	nt	0%
O=C(Cc1ccccc1[N+](=O)[O-])Nc1nccs1	15	8.2µM*	?	-8%	1	1%
CCCCCC(=O)Nc1ccccc1N1CCN(c2ccccc2)CC1	-88*	?	?	?	10	9%
COc1ccc(CCN2C(=O)NC(NC(=O)c3ccccc3OC)(C(F)(F)F)C2=O)cc1OC (stereo unspecified)	nt	?	?	nt	nt	2%
O=C1/C(=C/c2ccc([N+](=O)[O-])cc2)Oc2cc(O)ccc21	-1	?	7.3µM*	?	-4	nt
CN(Cc1ccccc1)CC(O)CN(C)Cc1ccccc1	-15	?	-29%	nt	-18	nt
CCOC(=O)C1CCN(C(=O)COc2ccc(Br)cc2Br)CC1	-66*	-19%	-6%	-17%	36	-1%
COc1ccc(C(=O)Nc2nc(C)c(C)s2)cc1OC	-7	?	?	?	5	3%
COc1cc2c(cc1OC)CN(C(=O)c1cccc(S(=O)(=O)N3CCc4ccccc43)c1)CC2	?	21µM*	16µM*	?	4	2%
O=C(Nc1ccc(F)cc1F)c1ccc(-n2cccn2)c([N+](=O)[O-])c1	29	-3%	-18%	-11%	-28	5%
CCCCc1ccc(NC(=O)Cn2cnc3c2c(=O)n(C)c(=O)n3C)cc1	nt	-19%	-22%	nt	nt	0%[12.3 µM]
COc1ccc(CCNC[C@H](O)c2ccc(O)cc2)cc1OC	nt	-2%	?	nt	nt	nt
CNC(=S)N(CCCn1ccnc1)Cc1c(F)cccc1Cl	23	0%	-15%	-1%	7	13%
SMILES	IL1B secr inh	DT40 TDP1 CPT	DT40 TDP1 no CPT	ELG1 DNA repair	Giardia killer	TDP1 block
COc1ccc(S(=O)(=O)Nc2ccc(NC(C)=O)cc2)cc1Cl	13	7%	-3%	-10%	-20	0%
CCCCN(C)CCNC(=O)Cn1ncc2c3ccccc3n(CCC)c2c1=O	nt	23µM*	?	nt	nt	-1%
Cc1ccc2c(c1)C(=O)C1(O)CCN(c3ccccc3)C1=N2 (stereo unspecified)	nt	8.9µM*	6.3µM*	nt	nt	5%
Cc1cc([N+](=O)[O-])ccc1NC(=S)NC(=O)C(c1ccccc1)c1ccccc1	-2	?	16µM*	?	-26	11%
CN(C)c1ccc(C=C2C=C(c3ccccc3)OC2=O)cc1	-13	18µM*	10µM*	nt	nt	nt
O=C1CN(C(=O)COc2ccc(Cl)cc2)C(c2ccc(F)cc2)c2cc(Br)ccc2N1 (stereo unspecified)	nt	?	?	nt	nt	6%
CCC(=O)N1CCc2cc(S(=O)(=O)NCCC(=O)Nc3ccc(C)cc3)ccc21	nt	?	?	nt	nt	2%
O=C(c1ccccc1)C1CCN(C(=O)C2CCC(=O)N(Cc3ccccc3F)C2)CC1 (stereo unspecified)	12	16µM*	21µM*	-2%	-5	6%
Cc1ccccc1Oc1ccc(NC(=O)C2CC=CCC2C(=O)O)cc1 (stereo unspecified)	0	15µM*	6.5µM*	-1%	?	6%
CCOc1cccc(C(=O)NC(=S)Nc2ccc3c(c2)OCCO3)c1	-54*	-16%	?	?	-13	8%
